Experimental findings from PubChem BioAssay (NCI) are described below.

Compounds without any hit were thinned out: in the full panel of roughly 83,000, 20% have a hit.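 The endpoint reported here, percent growth, reads 100 for growth as untreated, 0 for no net growth and -100 for all cells dead.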 A number with no mark means an inactive call. The source made the active and inactive calls. How the source made its calls: active means growth percent below 10; inactive means the rest.

Test in all cases: NCI-60 one-dose screen, 48 h (100 = growth as untreated, 0 = no growth, -100 = all killed)
What all share (details): 10 µM unless noted

Assay [1] has as its system NCI-H23 lung.
Assay [2] deals with NCI-H226 lung.
Assay [3] deals with HOP-62 NSCLC.
Assay [4] relates to NCI-H460 lung.
Assay [5] deals with HOP-92 NSCLC.
Assay [6] relates to NCI-H522 lung.
The test system of assay [7] is A549/ATCC NSCLC.
Assay [8] deals with 786-0 renal.
Assay [9] relates to COLO 205 colon.
Assay [10] deals with DU-145 prostate.
Assay [11] has as its system K-562 leukemia.
For assay [12], the system named is MALME-3M melanoma.
Assay [13] concerns MDA-MB-231 breast.
Assay [14] deals with RXF 393 renal.
Assay [15] deals with SF-268 CNS.
Assay [16] concerns SF-295 CNS.
In assay [17] the test system is SF-539 CNS.
Assay [18] relates to UACC-257 melanoma.
In assay [19] the test system is M14 melanoma.

In the case of `CCC(C)c1c(N)n(S(=O)(=O)c2ccc(C)cc2)oc1=O` (stereo unspecified), the growth is 108% in assay [1]; 111% in assay [2]; 112% in assay [3]; 105% in assay [4]; 105% in [5]; 90.1% in assay [6]. The growth in assay [7] is 108%; in [8] it was 119%; in [9], 124%; in [10], 115%; in assay [11] it was 130%; in assay [12], 135%. The growth in assay [13] is 108%; in [14], 125%; in assay [15], 109%; in assay [16] it was 104%; in assay [17], 96.6%; in [18] it was 90.6%. In addition, the growth in assay [19] is 105%.

Consider `ClCc1cccc2c(CCl)cccc12`, for which the growth in [1] is 61.5%; in [2], 74.9%; in assay [3], 54.5%; in assay [4], 16.7%; in [5] it was 89.4%; in assay [6], 79.4%. Further, the growth in assay [7] was 57.7%; in assay [8], -74.3% (active); in [9], 77.9%; in [10], 32.6%; in [11], 79.2%; in assay [12], 90.6%. The growth in assay [13] was 92.3%; in [14] it was 61%; in assay [15] it was 64.3%; in assay [16], 58.6%; in [17], 61.6%; in [18] it was 70%. For the same compound, the growth in assay [19] is 25.8%.

As for `O=Cc1c(O)c2ccccc2[nH]c1=O`, the growth in assay [1] was 97.8%; in assay [2], 88.6%; in assay [3], 102%; in [4], 103%; in [5] it was 110%; in assay [6], 94.8%. Further, the growth in assay [7] is 90.1%; in assay [8] it was 104%; in [9] it was 108%; in assay [10] it was 158%; in assay [11] it was 111%; in [12], 139%. Besides, the growth in assay [13] was 99.6%; in assay [14] it was 114%; in [15], 110%; in [16] it was 109%; in [17], 97.9%; in [18], 84.8%. The growth in assay [19] is 94.4%.

On to `CCC(=O)C1C(=O)c2ccccc2C1=O`, for which the growth in assay [1] was 101%; in [2], 104%; in assay [3], 99%; in [4], 115%; in [5], 85.8%; in [6], 86.6%. For the same compound, the growth in [7] is 113%; in assay [8], 107%; in [9] it was 122%; in assay [10], 113%; in [11], 63.7%; in assay [12], 96.8%. Further, the growth in assay [13] is 89.8%; in [14], 120%; in assay [15], 101%; in assay [16], 96.9%; in [17], 106%; in assay [18] it was 110%. Moreover, the growth in [19] is 111%.

`CC1=CC(=Nc2ccc(N(C)C)cc2)C=C(C)C1=O`: the growth was 66.2% in assay [1]; 83.5% in assay [2]; 86% in assay [3]; 102% in assay [4]; 48.6% in assay [5]; 94.4% in assay [6]. Also, the growth in assay [7] was 77.9%; in assay [8], 95%; in [9] it was -14.5% (active); in [10], 101%; in assay [11] it was 75.1%; in assay [12] it was 92.6%. For the same compound, the growth is 64% in assay [13]; 65.1% in assay [14]; 88.6% in assay [15]; 97.3% in assay [16]; 77.5% in assay [18].

Take `O=C(NC1CCCCC1)c1ccc(Cl)cc1`: the growth in assay [1] is 95.7%; in assay [2] it was 92.5%; in assay [3] it was 92.8%; in [4], 101%; in assay [5], 95%; in [6], 96.2%. The growth was 99.9% in assay [7]; 103% in assay [8]; 109% in [9]; 103% in assay [10]; 96.5% in [11]; 106% in assay [12]. Further, the growth in assay [13] is 113%; in assay [15], 97.1%; in [16] it was 105%; in assay [17] it was 104%; in assay [18], 105%; in assay [19], 105%.

In the case of `CCOC(C=O)OCC`, the growth in assay [1] was 99%; in assay [2] it was 104%; in assay [3], 99.5%; in assay [4] it was 113%; in [5], 95.8%; in [6], 93.1%. The growth is 97.4% in assay [7]; 99.7% in [8]; 105% in [9]; 104% in [10]; 106% in [11]; 92.6% in [12]. The growth was 121% in assay [14]; 98.3% in [15]; 99% in [16]; 97.8% in [17]; 96.6% in assay [18]; 106% in assay [19].

As for `OC(CCN1CCCCC1)(c1ccccc1)c1ccccc1`, the growth in [1] is 98.6%; in assay [2] it was 104%; in assay [3], 110%; in assay [4], 116%; in assay [5] it was 85.6%; in assay [6], 98.4%. The growth in assay [7] was 104%; in [8], 98.1%; in [9], 103%; in [10] it was 115%; in [12], 95.4%; in [13], 105%. Also, the growth in assay [14] was 91.7%; in assay [15], 104%; in assay [16], 111%; in [17] it was 117%; in [18], 100%; in assay [19], 99.2%.

Consider `Cc1ccc(Cc2ccc(C)cc2)cc1`, for which the growth in [1] was 106%; in assay [2], 100%; in [3], 98.1%; in assay [4] it was 111%; in assay [5] it was 97.5%; in [6], 95.3%. Besides, the growth in [7] is 102%; in assay [8], 96.1%; in [9], 107%; in [10] it was 107%; in [11], 101%; in assay [12], 86.9%. The growth in assay [13] was 123%; in assay [14], 99%; in assay [15], 106%; in [16] it was 101%; in assay [17], 106%; in [18] it was 93.3%. In addition, the growth in assay [19] was 99.6%.
